# Measurements published in PubChem BioAssay (NCATS).
# Inconclusive results are not listed. Unmarked numbers belong to inactive results. Activity calls are given as the source filed them. Calls come from the whole dose curve; as a rule, active = well fitted curve in the direction sought with a large enough effect; inconclusive = small, poorly fitted or top-dose-only effect, or another doubt; inactive = no such curve, though single readings can be large; an effect the other way counts as inactive or inconclusive.
# Target: Rap guanine nucleotide exchange factor 3 (Homo sapiens) (UniProt O95398)
# Experiment: Confirmatory qHTS for antagonist of cAMP-regulated guanine nucleotide exchange factor 3 (EPAC1) (AID 1645880); note: nearly all actives have a fitted effect of over 55% in size;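 for activity, negative = inhibition: plate controls were DMSO only for no effect and full effect of the ATA control for full effect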
# Conditions: EPAC1 Rap1B-BODIPY-GDP exchange, fluorescence; series mostly up to 115 µM; activity, negative = inhibition: at the top concentration
# In short: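 Released BODIPY-GDP fluoresces less than Rap1-bound BODIPY-GDP; the signal is followed at 480/540 nm at 5-min intervals over 30 min, after 5 min at room temperature. Reactions contain 100 nM EPAC1, 250 nM RAP1B-BODIPY-GDP and 50 uM GDP; results are normalized to ATA and DMSO.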
# Potency is the fitted concentration of half-maximal effect.
# Chain of Rap guanine nucleotide exchange factor 3 (Homo sapiens) (O95398 whole entry, looked up): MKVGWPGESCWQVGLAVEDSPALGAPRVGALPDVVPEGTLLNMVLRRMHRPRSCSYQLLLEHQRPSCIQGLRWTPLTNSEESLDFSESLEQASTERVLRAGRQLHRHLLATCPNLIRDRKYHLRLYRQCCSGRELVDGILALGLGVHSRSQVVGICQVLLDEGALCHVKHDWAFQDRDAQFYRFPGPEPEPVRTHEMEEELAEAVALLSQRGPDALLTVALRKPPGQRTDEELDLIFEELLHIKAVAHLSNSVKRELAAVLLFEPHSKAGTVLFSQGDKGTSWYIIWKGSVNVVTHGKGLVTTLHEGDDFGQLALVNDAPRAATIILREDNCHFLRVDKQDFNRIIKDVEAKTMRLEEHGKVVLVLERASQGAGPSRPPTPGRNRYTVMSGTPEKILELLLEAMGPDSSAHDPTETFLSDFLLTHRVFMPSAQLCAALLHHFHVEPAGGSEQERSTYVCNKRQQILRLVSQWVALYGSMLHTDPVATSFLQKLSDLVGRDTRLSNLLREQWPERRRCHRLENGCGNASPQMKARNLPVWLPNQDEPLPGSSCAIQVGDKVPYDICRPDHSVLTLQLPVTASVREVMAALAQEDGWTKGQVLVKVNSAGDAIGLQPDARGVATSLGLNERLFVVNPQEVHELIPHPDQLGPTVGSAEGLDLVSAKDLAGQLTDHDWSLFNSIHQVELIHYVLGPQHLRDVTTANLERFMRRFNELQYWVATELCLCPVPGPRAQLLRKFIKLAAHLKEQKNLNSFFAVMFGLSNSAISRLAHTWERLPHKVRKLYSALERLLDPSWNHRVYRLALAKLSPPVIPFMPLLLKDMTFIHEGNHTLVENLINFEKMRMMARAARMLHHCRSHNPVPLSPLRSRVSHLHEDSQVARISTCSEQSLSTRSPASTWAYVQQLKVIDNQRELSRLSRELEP
Structure (SMILES),"activity, negative = inhibition",Potency
O=C1Nc2ccccc2Nc2ncccc21,-14.2%,
O=C(NN1C(=O)/C(=C/c2ccc(O)c(O)c2)SC1=S)c1ccccc1,,7.57 µM (active)
CCc1ccc(NC(=O)CSc2nnc(Cc3cccn3C)n2-c2ccc(OC)cc2)cc1,-28.4%,
CCOC(=O)C1C(=O)C=C(c2ccccc2)CC1c1ccccc1 (stereo not given),-22%,
CCCN1C(=O)c2ccccc2NC1c1ccc(OC)cc1OC (stereo not given),-3.17%,
CCOc1ccc(NCc2nc3ccccc3n2CCOc2ccccc2)cc1,-19.4%,
O=C(N/N=C\c1cc([N+](=O)[O-])ccc1N1CCCC1)c1ccccn1,-29.4%,
CN(C)C(=O)c1cccc(-c2cnc3c(NC=O)cc(-c4ccc(F)cc4)cn23)c1,-15.9%,
CCc1ccc(Nc2n[n+](-c3ccccc3)c(-c3cc(OC)c(OC)cc3Br)s2)cc1,-22.1%,
S=C(NCCCN1CCOCC1)Nc1cccc(-c2nnc3n2CCCCC3)c1,-13%,
CCOc1ccc(/C(C)=N/NC(=O)C(OC)c2ccccc2)cc1 (stereo not given),-25.9%,
Oc1ccc(N=Cc2c(O)ccc3ccccc23)cc1,-15.8%,
COc1ccc(C(C(=O)c2ccccc2)c2ccccc2)cc1 (stereo not given),21.9%,
Cc1ccc(C2CC(=O)Oc3cc(C)cc(C)c32)cc1 (stereo not given),-28.9%,
CCc1cccc2sc(N3CCN(C(=O)C4CC4)CC3)nc12,-18.4%,
Cc1cc(C)cc(NC(=O)N2CCC(CN3CCc4ccccc4C3)CC2)c1,-15.8%,
CCOC(=O)[C@@H](NC(=O)/C=C/[C@H]1O[C@@H](n2cc(C)c(=O)[nH]c2=O)C[C@@H]1O)C(C)C,-7.18%,
CCOC(=O)COc1ccc(Br)cc1/C=C\c1[nH]c(=O)[nH]c(=O)c1[N+](=O)[O-],,20 µM (active)
O=c1[nH]c([N+](=O)[O-])nn1C(c1ccccc1)c1ccccc1,-27.4%,
COc1ccc(C(=O)c2ccc(OC)c(OC)c2OC)cc1,-17.9%,

Structure (SMILES),"activity, negative = inhibition",Potency
Cc1ccc(S(=O)(=O)N2CCN(CC(=O)Nc3ccccc3C(=O)NC3CC3)CC2)cc1,-13.6%,
Cc1c(C(=O)NCCO)sc2nc3n(c(=O)c12)CCC3,-21.8%,
CC[C@H]1C(c2ccc(F)cc2)=NN(c2ccccc2)[C@@H]1CO,-28.5%,
CC(C)c1nc(SCC(=O)N2CCCc3ccccc32)c2c(=O)n(C)c(=O)n(C)c2n1,-21.5%,
COc1cc(-c2c(CCO)sc3ccccc23)cc(OC)c1OC,-15.2%,
COC(=O)c1cc2oc(C)cc2n1Cc1ccc(Br)cc1F,-29.5%,
N#CC(C(=O)NCc1ccco1)c1nc2ccccc2nc1N1CCOCC1 (stereo not given),-17%,
O=C1CNC(=O)c2c(nc3n2CCC3)N1,-8.24%,
CC(=O)N1N=C(N)SC1c1ccc(Cl)c(Cl)c1 (stereo not given),-6.67%,
CC/C(=N/NC(=O)c1ccc2c(c1)OCO2)c1ccccc1O,,15.1 µM (active)
COc1cc(/C=C2/C(=O)NN(c3ccc(Cl)cc3)C2=O)ccc1OC(=O)c1ccco1,,47.8 µM (active)
O=C(O)CN1C(=O)/C(=C\c2cccc(OCc3ccccc3F)c2)SC1=S,,42.6 µM (active)
Cc1ccc(C)c(S(=O)(=O)N2CCN(C(=O)CCCc3c[nH]c4ccccc34)CC2)c1,-15.6%,
Cc1ccc(C(=O)Nc2ccc(N3CCOCC3)c3nonc23)cc1[N+](=O)[O-],,47.8 µM (active)
Cc1cccc(C(=O)Nc2cccc(C(=O)N/N=C/c3cccc(C)n3)c2)c1,-18.2%,
Cc1nn(-c2ccccc2)c(C)c1NC(=O)COC(=O)Cc1cccc(C(F)(F)F)c1,-38.2%,
O=C(c1ccco1)N(CCC(c1ccccc1)c1ccco1)Cc1ccco1 (stereo not given),,75.7 µM (active)
COC1C(CO)OC(n2c3c(Cl)cccc3c3c4c(c5c6cccc(Cl)c6[nH]c5c32)C(=O)NC4=O)C(O)C1O (stereo not given),34.1%,
Cc1ccc(-n2nc(C(=O)N(C)c3ccc(C)c(C)c3)c3c4ccccc4n(C)c3c2=O)cc1,-13.7%,
CN1CCN(CCC(=O)Nc2ccc(Cl)cc2)CC1,-20.4%,

# Target: Rap guanine nucleotide exchange factor 3 (Homo sapiens) (UniProt O95398)
# Experiment: Confirmatory qHTS for agonist of cAMP-regulated guanine nucleotide exchange factor 3 (EPAC1) (AID 1645881); note: nearly all actives have a fitted effect of over 75% in size;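 for activation: EPAC1 catalysed release of BODIPY-GDP from Rap1B seen as fluorescence loss; 100% = effect of cAMP agonist control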
# Conditions: EPAC1 Rap1B BODIPY-GDP exchange fluorescence; series mostly up to 154 µM; activation: at the top concentration
Structure (SMILES),activation,Potency
O=C1Nc2ccccc2Nc2ncccc21,1.51%,
O=C(NN1C(=O)/C(=C/c2ccc(O)c(O)c2)SC1=S)c1ccccc1,8.27%,
CCc1ccc(NC(=O)CSc2nnc(Cc3cccn3C)n2-c2ccc(OC)cc2)cc1,16.7%,
CCOC(=O)C1C(=O)C=C(c2ccccc2)CC1c1ccccc1 (stereo not given),14.5%,
CCCN1C(=O)c2ccccc2NC1c1ccc(OC)cc1OC (stereo not given),16%,
CCOc1ccc(NCc2nc3ccccc3n2CCOc2ccccc2)cc1,11.6%,
O=C(N/N=C\c1cc([N+](=O)[O-])ccc1N1CCCC1)c1ccccn1,-56.5%,
CN(C)C(=O)c1cccc(-c2cnc3c(NC=O)cc(-c4ccc(F)cc4)cn23)c1,12.6%,
CCc1ccc(Nc2n[n+](-c3ccccc3)c(-c3cc(OC)c(OC)cc3Br)s2)cc1,4.78%,
S=C(NCCCN1CCOCC1)Nc1cccc(-c2nnc3n2CCCCC3)c1,5.37%,
CCOc1ccc(/C(C)=N/NC(=O)C(OC)c2ccccc2)cc1 (stereo not given),9.22%,
Oc1ccc(N=Cc2c(O)ccc3ccccc23)cc1,18.8%,
COc1ccc(C(C(=O)c2ccccc2)c2ccccc2)cc1 (stereo not given),,100 µM (active)
Cc1ccc(C2CC(=O)Oc3cc(C)cc(C)c32)cc1 (stereo not given),21.5%,
CCc1cccc2sc(N3CCN(C(=O)C4CC4)CC3)nc12,3.63%,
Cc1cc(C)cc(NC(=O)N2CCC(CN3CCc4ccccc4C3)CC2)c1,7.7%,
CCOC(=O)[C@@H](NC(=O)/C=C/[C@H]1O[C@@H](n2cc(C)c(=O)[nH]c2=O)C[C@@H]1O)C(C)C,18.2%,
CCOC(=O)COc1ccc(Br)cc1/C=C\c1[nH]c(=O)[nH]c(=O)c1[N+](=O)[O-],-5.28%,
O=c1[nH]c([N+](=O)[O-])nn1C(c1ccccc1)c1ccccc1,5.16%,
COc1ccc(C(=O)c2ccc(OC)c(OC)c2OC)cc1,5.98%,

Structure (SMILES),activation,Potency
Cc1ccc(S(=O)(=O)N2CCN(CC(=O)Nc3ccccc3C(=O)NC3CC3)CC2)cc1,0.0449%,
Cc1c(C(=O)NCCO)sc2nc3n(c(=O)c12)CCC3,11.9%,
CC[C@H]1C(c2ccc(F)cc2)=NN(c2ccccc2)[C@@H]1CO,16.2%,
CC(C)c1nc(SCC(=O)N2CCCc3ccccc32)c2c(=O)n(C)c(=O)n(C)c2n1,3.73%,
COc1cc(-c2c(CCO)sc3ccccc23)cc(OC)c1OC,6.17%,
COC(=O)c1cc2oc(C)cc2n1Cc1ccc(Br)cc1F,14.1%,
N#CC(C(=O)NCc1ccco1)c1nc2ccccc2nc1N1CCOCC1 (stereo not given),19.1%,
O=C1CNC(=O)c2c(nc3n2CCC3)N1,6.16%,
CC(=O)N1N=C(N)SC1c1ccc(Cl)c(Cl)c1 (stereo not given),5.36%,
CC/C(=N/NC(=O)c1ccc2c(c1)OCO2)c1ccccc1O,-11.9%,
COc1cc(/C=C2/C(=O)NN(c3ccc(Cl)cc3)C2=O)ccc1OC(=O)c1ccco1,1.61%,
O=C(O)CN1C(=O)/C(=C\c2cccc(OCc3ccccc3F)c2)SC1=S,0.495%,
Cc1ccc(C)c(S(=O)(=O)N2CCN(C(=O)CCCc3c[nH]c4ccccc34)CC2)c1,8.85%,
Cc1ccc(C(=O)Nc2ccc(N3CCOCC3)c3nonc23)cc1[N+](=O)[O-],19.1%,
Cc1cccc(C(=O)Nc2cccc(C(=O)N/N=C/c3cccc(C)n3)c2)c1,7.91%,
Cc1nn(-c2ccccc2)c(C)c1NC(=O)COC(=O)Cc1cccc(C(F)(F)F)c1,-2.7%,
O=C(c1ccco1)N(CCC(c1ccccc1)c1ccco1)Cc1ccco1 (stereo not given),14.8%,
COC1C(CO)OC(n2c3c(Cl)cccc3c3c4c(c5c6cccc(Cl)c6[nH]c5c32)C(=O)NC4=O)C(O)C1O (stereo not given),-25.4%,
Cc1ccc(-n2nc(C(=O)N(C)c3ccc(C)c(C)c3)c3c4ccccc4n(C)c3c2=O)cc1,11.6%,
CN1CCN(CCC(=O)Nc2ccc(Cl)cc2)CC1,5.43%,
